The text below walks through data of PubChem BioAssay (NCATS).

Experiment [1] concerns the target Cellular tumor antigen p53 (Homo sapiens) (UniProt P04637). Nature of the experiment: Primary qHTS for small molecule compounds that upregulate eGFP-tagged delta133p53alpha (in C-terminal) cells. (AID 2060324). Note: potency is the fitted concentration of half-maximal effect. Summed up: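 In this qHTS, GFP-tagged delta133p53alpha levels are measured in fixed NCI-H358 cells after 24 h compound exposure at 37 °C. The cells are pre-induced with 100 ng/ml doxycycline, and signal is normalized to DMSO-treated wells as 0%.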

In experiment [2] the target is Aldehyde dehydrogenase, mitochondrial (Homo sapiens) (UniProt P05091). Nature of the experiment: qHTS for Inhibitors of the Aldehyde Dehydrogenase Family (ALDH2) Validation screens (AID 2061302; active = well fitted inhibition curve with a large enough effect; title and protocol of this record describe different tests;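 note: plate controls were DMSO vehicle for no effect and maximal DPI positive control response for full effect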). On the technique in general: qHTS replaces the single test concentration by a dilution series.
For experiment [3], the target named is Retinaldehyde dehydrogenase 3 (Homo sapiens) (UniProt P47895). Nature of the experiment: qHTS for Inhibitors of the Aldehyde Dehydrogenase Family (ALDH1A3) Validation screen (AID 2061312). Note: % is set by controls: 0 for no effect and ±100 for the full control effect; nearly all actives have a fitted effect of over 45% in size.
Experiment [4] is described as follows: BET inhibitor-based combinations targeting novel dependencies in MECOM-rearranged (r) AML: SET-2 cell line (AID 2202231).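 For viability: plate controls were DMSO treated cells for no effect and wells without cells for full effect.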 Note: nearly all actives have a fitted effect of over 35% in size. Note: potency is the fitted concentration of half-maximal effect. The conditions noted are these: SET-2 AML cells viability, CellTiter-Glo luminescence, 48 h; viability: stronger effect = lower value, concentration not given here. The method, boiled down:
(§1)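 500 cells/well; 11-pt dose curve; 48 h, standard incubator; CellTiter-Glo luminescence after 15 min RT; DMSO/empty-well normalization; AUC plus Z-AUC (mean-centered within each line).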
(Cellular ATP, detected with luciferase, serves as a proxy for viable cell number.)

The nature of experiment [5]: BET inhibitor-based combinations targeting novel dependencies in MECOM-rearranged (r) AML: MV-4-11 cell line (AID 2202233). Note: nearly all actives have a fitted effect of over 45% in size. Note: potency is the fitted concentration of half-maximal effect. The method, boiled down: (§2)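 Cells were plated at 500 per well and exposed to each drug across an 11-point dose range for 48 hr at standard incubator conditions. Viability was read by CellTiter-Glo luminescence, and activity was expressed as AUC and per-cell-line Z-transformed AUC.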

Experiment [6] in a line: BET inhibitor-based combinations targeting novel dependencies in MECOM-rearranged (r) AML: HNT-34 cell line (AID 2202234). Note: nearly all actives have a fitted effect of over 35% in size. Note: potency is the fitted concentration of half-maximal effect. The method, boiled down: as §2
A short description of experiment [7]: BET inhibitor-based combinations targeting novel dependencies in MECOM-rearranged (r) AML: UCSD-AML1 cell line (AID 2202235).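 Note: series mostly up to about 46 µM; plate controls were DMSO vehicle wells for no effect and blank wells for full effect; nearly all actives have a fitted effect of over 40% in size.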 The method, boiled down:
as §2

Experiment [8] in a line: BET inhibitor-based combinations targeting novel dependencies in MECOM-rearranged (r) AML: AML-191 cell line (AID 2202236; note: nearly all actives have a fitted effect of over 35% in size; note: potency is the fitted concentration of half-maximal effect). The method, boiled down:
as §1

Experiment [9] can be described thus: BET inhibitor-based combinations targeting novel dependencies in MECOM-rearranged (r) AML: AML-194 cell line (AID 2202237;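 note: plate controls were vehicle wells for no effect and wells without cells for full effect; nearly all actives have a fitted effect of over 40% in size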). The method, boiled down: as §1
Experiment [10] can be described thus: qHTS for Inhibitors of the Aldehyde Dehydrogenase Family (ALDH1A2, ALDH1A3, ALDH2, ALDH3A1) (AID 2061307). Note: % is set by controls: 0 for no effect and ±100 for the full control effect; nearly all actives have a fitted effect of over 50% in size.
Experiment [11] can be described thus: BET inhibitor-based combinations targeting novel dependencies in MECOM-rearranged (r) AML: OCI-AML3 cell line (AID 2202232). Note: nearly all actives have a fitted effect of over 35% in size. Note: potency is the fitted concentration of half-maximal effect. The conditions noted are these: Potency: OCI-AML3 viability. Summed up: as §1
Experiment [12] addresses Aldehyde dehydrogenase, mitochondrial (Homo sapiens) (UniProt P05091). The experiment in a line: qHTS for Inhibitors of the Aldehyde Dehydrogenase Family (ALDH2) Primary screen (AID 2061308).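 Note: plate controls were vehicle for no effect and reference inhibitor for full effect; nearly all actives have a fitted effect of over 55% in size.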
For experiment [13], the target named is Retinaldehyde dehydrogenase 3 (Homo sapiens) (UniProt P47895). The experiment in a line: qHTS for Inhibitors of the Aldehyde Dehydrogenase Family (ALDH1A3) Primary screen (AID 2061315).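 Note: plate controls were DMSO vehicle for no effect and reference inhibitor for full effect.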
The target is the same in experiment [14]. The experiment in a line: qHTS for Inhibitors of the Aldehyde Dehydrogenase Family (ALDH1A3) Confirmatory screens (AID 2061311). Note: potency is the fitted concentration of half-maximal effect; nearly all actives have a fitted effect of over 60% in size.
The target in experiment [15] is Retinal dehydrogenase 2 (Homo sapiens) (UniProt O94788). Nature of the experiment: qHTS for Inhibitors of the Aldehyde Dehydrogenase Family (ALDH1A2) Confirmation screens (AID 2061314). Note: potency is the fitted concentration of half-maximal effect; nearly all actives have a fitted effect of over 65% in size.
The target in experiment [16] is Aldehyde dehydrogenase 1A1 (Homo sapiens) (UniProt P00352). Nature of the experiment: qHTS for Inhibitors of the Aldehyde Dehydrogenase Family (ALDH1A1) Confirmatory screens (AID 2061316). Note: potency is the fitted concentration of half-maximal effect; nearly all actives have a fitted effect of over 65% in size.

The structures appear in SMILES notation. Inconclusive results are not listed. Unmarked numbers belong to inactive results. Calls of active or inactive are those of the source. Unless noted, calls come from the whole dose curve; as a rule, active = well fitted curve in the direction sought with a large enough effect; inconclusive = small, poorly fitted or top-dose-only effect, or another doubt; inactive = no such curve, though single readings can be large; an effect the other way counts as inactive or inconclusive.

Sequence of Cellular tumor antigen p53 (Homo sapiens) (P04637 whole entry, looked up): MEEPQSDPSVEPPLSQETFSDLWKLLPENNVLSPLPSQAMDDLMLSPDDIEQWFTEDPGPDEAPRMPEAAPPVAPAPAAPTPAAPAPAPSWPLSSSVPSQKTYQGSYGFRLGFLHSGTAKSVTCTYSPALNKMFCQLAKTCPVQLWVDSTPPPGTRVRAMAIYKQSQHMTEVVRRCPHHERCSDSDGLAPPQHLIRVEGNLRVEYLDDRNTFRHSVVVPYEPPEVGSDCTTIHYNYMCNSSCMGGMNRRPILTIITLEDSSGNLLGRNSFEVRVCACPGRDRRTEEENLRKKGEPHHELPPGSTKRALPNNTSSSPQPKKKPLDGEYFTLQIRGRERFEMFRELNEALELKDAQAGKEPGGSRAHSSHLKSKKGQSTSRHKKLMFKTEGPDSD

In the case of `CCOC(=O)C12CC1/C(=N/O)c1ccccc1O2` (stereo not given), the Potency result in experiment [1], in experiment [2] and in experiment [3] was “inactive” throughout.
On to `Cn1ccc2cc3c(cc21)CCN3C(=O)Nc1cccnc1`, for which the Potency entry in experiment [1], in experiment [2], in experiment [5], in experiment [6], in experiment [7] and in experiment [8] was “inactive” each time. Besides, the Potency entry in [9] was “inactive”. For the same compound, the viability – broadly, a read-out of living cells in per cent, often relative to untreated cells – in experiment [4] was 105%.
For the compound `O=C(O)C1CCCNC1` (stereo not given), the Potency result in experiment [1], in experiment [2] and in [3] was “inactive” throughout.
Take `O=c1c(-c2ccc(O)cc2)coc2cc(O[C@@H]3O[C@H](CO)[C@@H](O)[C@H](O)[C@H]3O)cc(O)c12`: in experiment [2], the Potency result was “inactive”.
In the case of `O=C1NC(=O)c2cc(Nc3ccccc3)c(Nc3ccccc3)cc21`, in experiment [1], the Potency was 30.1 µM (active). In experiment [3], the Potency entry is “inactive”.
Take `O=c1c(-c2ccc(O[C@@H]3O[C@H](CO)[C@@H](O)[C@H](O)[C@H]3O)cc2)coc2cc(O)cc(O)c12`: the Potency result in [2] was “inactive”.
For the compound `Clc1ccc2c(N3CCN(CCCN4CCN(c5ccnc6cc(Cl)ccc56)CC4)CC3)ccnc2c1`, the Potency result in experiment [1], in experiment [10], in experiment [11], in experiment [6], in [7] and in [8] was “inactive” each time. Moreover, the Potency result in [9] was “inactive”.
Take `COc1cc(OC)cc(-c2cc3cnc(N)nc3nc2NC(=O)NC(C)(C)C)c1`: the Potency result in [1], in [2] and in experiment [3] was “inactive” in each case.
As for `NC1[C@H]2CN(c3nc4c(cc3F)c(=O)c(C(=O)O)cn4-c3ccc(F)cc3F)C[C@@H]12` (stereo not given in full), the Potency result in experiment [1], in experiment [2] and in experiment [3] was “inactive” each time.
As for `Cc1ccc(/C(=C\CN2CCCC2)c2ccccn2)cc1`, in [2], the Potency result was “inactive”.
For `CCOC(=O)C(C)Oc1cccc2c(=O)n(CC(=O)Nc3ccc4c(c3)OCCO4)ccc12` (stereo not given), the Potency entry in experiment [1], in [2], in experiment [3], in experiment [6], in experiment [8] and in [9] was “inactive” throughout. For the same compound, in [4], the viability is 114%. The Potency in [11] was 3.72 µM (active); in experiment [5], 3.32 µM (active).
Regarding `N=c1c[n+](N2CCOCC2)[n-]o1`, the Potency result in experiment [2] is “inactive”.
As to `COc1ccc2c(c1)CCC1C2CC[C@@]2(C)C1CC[C@@H]2NCCCCCCN1C(=O)C=CC1=O` (stereo not given in full), the Potency result in experiment [1], in [2] and in experiment [3] was “inactive” each time.
With `C/C=C/CC(C)C(O)C1C(=O)NC(CC)C(=O)N(C)CC(=O)N(C)C(CC(C)C)C(=O)NC(C(C)C)C(=O)N(C)C(CC(C)C)C(=O)NC(C)C(=O)NC(C)C(=O)N(C)C(CC(C)C)C(=O)N(C)C(CC(C)C)C(=O)N(C)C(C(C)C)C(=O)N1C` (stereo not given), the Potency entry in experiment [1], in experiment [12], in experiment [3] and in [13] was “inactive” in each case.
Take `NS(=O)(=O)c1cc2c(cc1Cl)NCNS2(=O)=O`: the Potency result in experiment [1], in experiment [2], in experiment [3], in experiment [11], in experiment [6] and in [7] was “inactive” in each case. The Potency entry in [9] is “inactive”. The viability in experiment [4] was 107%.
Take `Cn1c(=O)c2[nH]c(C3CCCC3)nc2n(C)c1=O`: the Potency entry in experiment [1], in experiment [2] and in [3] was “inactive” throughout.
With `COc1ccc(-c2coc3cc(O[C@@H]4O[C@H](CO)[C@@H](O)[C@H](O)[C@H]4O)ccc3c2=O)cc1`, the Potency entry in [2] was “inactive”.
Take `O=c1cc(-c2ccccc2F)[nH]c2cc3c(cc12)OCO3`: the Potency entry in [1] and in experiment [3] was “inactive” each time.
Take `Clc1ccccc1C(c1ccccc1)(c1ccccc1)n1ccnc1`: the Potency result in experiment [1], in experiment [2] and in experiment [3] was “inactive” throughout. For the same compound, the Potency in experiment [4] is 18.6 µM (active); in [11], 16.6 µM (active); in [5] it was 18.6 µM (active); in experiment [6], 18.6 µM (active); in experiment [8] it was 23.5 µM (active).
For the compound `CCCCCCCC/C=C\CCCCCCCC(=O)NCc1ccc(O)c(OC)c1`, the Potency result in [1] and in experiment [3] was “inactive” throughout.
In the case of `O=C1NCc2c1c1c3ccccc3[nH]c1c1[nH]c3ccccc3c21`, the Potency in experiment [1] is 30.1 µM (active). Also, the Potency entry in experiment [2] and in experiment [3] was “inactive” each time.
On to `Nc1c2c(nc3ccccc13)CCCC2O` (stereo not given), for which the Potency result in [1], in [2] and in experiment [3] was “inactive” throughout.
For the compound `CC(C)NC[C@@H](O)c1ccc(O)c(O)c1`, in experiment [2], the Potency result was “inactive”.
As to `CN1CCC(=C2c3ccccc3C=Cc3ccccc32)CC1`, the Potency result in experiment [1], in experiment [2], in experiment [3], in experiment [7] and in experiment [9] was “inactive” throughout.
In the case of `CC(=O)/C(C)=N/O`, the Potency entry in [1], in experiment [2] and in experiment [3] was “inactive” each time.
For `Cc1nnc(SCC2=C(C(=O)O)N3C(=O)[C@@H](NC(=O)Cn4cnnn4)[C@H]3SC2)s1`, in experiment [2], the Potency result was “inactive”.
For `CC(C)c1cccc(C(C)C)c1N1C(=O)c2ccc(O)cc2C1=O`, the Potency entry in [1], in [2] and in [3] was “inactive” in each case.
Turning to `CN(C)C(=O)Oc1ccc[n+](C)c1`, the Potency entry in experiment [1], in [2] and in experiment [3] was “inactive” throughout.
Take `CO[C@H]1O[C@@H]2O[C@]3(C)CC[C@@H]4[C@@H](C)CC[C@H]([C@H]1C)[C@]24OO3`: the Potency entry in experiment [1], in experiment [2] and in experiment [3] was “inactive” in each case.
Consider `Nc1ccc2c3c(cccc13)C(=O)NC2=O`, for which the Potency in [1] was 30.1 µM (active). Also, the Potency entry in experiment [2] and in experiment [3] was “inactive” each time.
On to `CCCCN(CCCC)CC(O)c1cc(Cl)cc2c1-c1ccc(Cl)cc1/C2=C/c1ccc(Cl)cc1` (stereo not given), for which the Potency entry in experiment [1], in [2], in [3], in [11], in experiment [5] and in experiment [7] was “inactive” throughout. For the same compound, the Potency result in [8] and in experiment [9] was “inactive” each time. For the same compound, in experiment [4], the viability was 104%.
As to `O=C(N[C@@H](Cc1ccccc1)C(=O)CCl)OCc1ccccc1`, the Potency in [1] was 12 µM (active); in [14] it was 11.2 µM (active); in [15], 0.798 µM (active); in [16], 0.318 µM (active). For the same compound, the Potency result in [3] was “inactive”.
